± gives the standard deviation of the averaged measurements. The full ranking holds about 25,000 sequences; the median of “ln(normalized median fluorescence intensity)” is about 10, and the highest 2% start at about 12. This excerpt belongs to a sample that is enriched for the highest values.

The assay deals with PfAP2-G AP2 domain (GST-tagged). The experiment in a line: gcPBM binding intensity (ln(normalized median fluorescence intensity)); higher = stronger DNA binding. The procedure, abridged: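 In this array assay, P. falciparum DNA-binding domains with a GST tag, expressed in E. coli, were applied for 1 h to primer-extended double-stranded 36-bp intergenic genomic probes and negative controls on an Agilent 4 × 180k array. Bound protein was visualised with Alexa488 anti-GST antibody at 488 nm. Binding intensity is the highest Masliner-normalised natural-log median intensity across replicate spots of either probe orientation.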
As to “TTTTCTTACATGAGTGTACACACTTTTTTTCAGAAA [CACACA_site70]”, the “gcPBM binding intensity (ln)” value was 11.6 ± 0.91.

As for “TTATTATAAAAATGTAGTACAATACTTTTTTTTTTT [XGTACX_site732]”, the “gcPBM binding intensity (ln)” value amounted to 11.7 ± 0.84.

As for “ATATATTGAACATATTGTACATTTTGTTAATATTTT [XGTACX_site7622]”, the “gcPBM binding intensity (ln)” value worked out at 10.7 ± 0.43.

On to “TCTTTTGTTTAACCTACATGCAGAATATAAGTCTTC [TGCATGCA_site99]”, for which the “gcPBM binding intensity (ln)” value came out at 10 ± 0.2.

For the sequence “TATTCCAAAAATGTGTGTACATAAATACAATATTAT [XGTACX_site2653]”, the “gcPBM binding intensity (ln)” value came to 11.4 ± 0.89.

“ATTTGTGTATATTAGAGTACATAAAATTAGAGGAAC [XGTACX_site1654]”: the “gcPBM binding intensity (ln)” value came out at 11.6 ± 0.92.

Regarding “AAAAAAAAAAAAAGTACACACATACAGATAAATATA [CACACA_site5067]”, the “gcPBM binding intensity (ln)” value was 11.6 ± 1.

“AATTGAAAAAGAAATTGTACATTTTATTTTTATTAT [XGTACX_site1973]”: the “gcPBM binding intensity (ln)” value was 10.9 ± 0.42.

As to “GTTTGTATAGGTTCATGTACAAAAAAAAAAAAAAAA [XGTACX_site537]”, the “gcPBM binding intensity (ln)” value came to 11 ± 0.83.

Consider “ATATATATATAATGTGTACACACATATGTATTTATA [CACACA_site8170]”, for which the “gcPBM binding intensity (ln)” value was found to be 11.7 ± 0.67.

For the sequence “ATACACACTTAAAAAAGTACTTAACTACATGAATTG [XGTACX_site1203]”, the “gcPBM binding intensity (ln)” value was 11.1 ± 0.59.

“TATTTTTTTTTTTAATGTACAAACAAATTATGTTGG [XGTACX_site2873]”: the “gcPBM binding intensity (ln)” value was 10.8 ± 0.57.

In the case of “TTTTTTTTTATAAGGTGTACGTAAAATGTGTAGGTC [XGTACX_site3585]”, the “gcPBM binding intensity (ln)” value turned out to be 11.6 ± 0.82.

Take “TATATATATATATATGCATGTACATATATTTGTTAT [TGCATGCA_site379]”: the “gcPBM binding intensity (ln)” value was determined as 11.1 ± 0.42.

In the case of “TATATATCCATGTGTACACACAAAAAAAAATAAAGT [CACACA_site7107]”, the “gcPBM binding intensity (ln)” value amounted to 11.7 ± 0.93.

Turning to “CCATGTCAAACATTTGCACACAAAAAAATAAAAATT [CACACA_site4546]”, the “gcPBM binding intensity (ln)” value came to 10.2 ± 0.31.

As to “TATATATATTTATACACACAAACATAATACTACTTA [CACACA_site2022]”, the “gcPBM binding intensity (ln)” value worked out at 10.3 ± 0.22.

Regarding “AATTAATGGGTACATACACACATATATACATACATA [CACACA_site742]”, the “gcPBM binding intensity (ln)” value was determined as 11.4 ± 1.

“ACACAAAAATAAAAATGTACAAATTAAAAAAAATGA [XGTACX_site2083]”: the “gcPBM binding intensity (ln)” value worked out at 10.8 ± 0.42.

As for “AATGGTTCAACGTAGTGTACGTAATAAATAATAAAT [XGTACX_site8668]”, the “gcPBM binding intensity (ln)” value worked out at 11.8 ± 0.95.

For “GGCATAAATATATGCACACACAAAAAAAAAAAAAAA [CACACA_site59]”, the “gcPBM binding intensity (ln)” value worked out at 10 ± 0.65.

For the sequence “GGTGTTAAAAAATACACACACAAAAAAAAAAAAAAA [CACACA_site138]”, the “gcPBM binding intensity (ln)” value was found to be 9.95 ± 0.51.

For “TATATTTTATATTGGTGTACAATTTTTTTTTTTTTT [XGTACX_site4291]”, the “gcPBM binding intensity (ln)” value came out at 11.4 ± 0.91.

“TGTTGTATTGAAGCTAAAAAATGAGGCAAAAAAAAA [CACACA_negctrl_site1189]”: the “gcPBM binding intensity (ln)” value was 10.2 ± 0.26.

“TGAAAAATAAATAAATGTACATATATATATATATAC [XGTACX_site7310]”: the “gcPBM binding intensity (ln)” value stood at 10.9 ± 0.49.

With “ATACTATAATAATACACACTCATTAGATATATAAAG [CACACA_site7787]”, the “gcPBM binding intensity (ln)” value was found to be 9.99 ± 0.12.

In the case of “AAAAAAAAAAAAAGGTGTACAAGTATAATTACATAA [XGTACX_site534]”, the “gcPBM binding intensity (ln)” value came out at 11.5 ± 0.95.

For “TATGTGCATATAAACTCACACATTGTATATTACATG [CACACA_site6106]”, the “gcPBM binding intensity (ln)” value worked out at 10.14 ± 0.035.

Regarding “TAATAATAAATAAAATGTACATATGAACAAATAAGT [XGTACX_site6710]”, the “gcPBM binding intensity (ln)” value is 11.3 ± 0.61.

With “TCTATTAATTAATATACACACATTAGATATAAATAT [CACACA_site7241]”, the “gcPBM binding intensity (ln)” value was 9.945 ± 0.092.

Take “CAAAAATAAATATAAACACACAATAAATAAATAAAT [CACACA_site891]”: the “gcPBM binding intensity (ln)” value came out at 9.74 ± 0.057.

Turning to “AAAATAAACCCAGACACACTCATTAAAAAATATCAT [CACACA_site5903]”, the “gcPBM binding intensity (ln)” value was determined as 9.95 ± 0.099.

On to “TTTAATAATTATTAAAGTACAAAATAAATATTGAAT [XGTACX_site7538]”, for which the “gcPBM binding intensity (ln)” value was 11 ± 0.62.

With “TAATTTATAAAAAATTGTACATTAAACATATATATA [XGTACX_site5164]”, the “gcPBM binding intensity (ln)” value amounted to 10.8 ± 0.56.

As for “CAAGGAACCAGACACACACACATAAATGTATATATA [CACACA_site752]”, the “gcPBM binding intensity (ln)” value was 10.1 ± 0.18.

With “TTTTTTTTTCCCGTAAATATTGAGACAACCATAATG [CACACA_negctrl_site41]”, the “gcPBM binding intensity (ln)” value was 10.6 ± 0.54.

On to “ATGAATATAAAATATACACACTTATATATCGAATGA [CACACA_site6240]”, for which the “gcPBM binding intensity (ln)” value is 9.79 ± 0.13.

With “TATATTTATAACAACACACACAGATCATAAAACTGC [CACACA_site7086]”, the “gcPBM binding intensity (ln)” value worked out at 10.2 ± 0.12.

Turning to “TCCTTTCTTTTTTAAACATGCATATGTAATATAAAT [TGCATGCA_site979]”, the “gcPBM binding intensity (ln)” value was 10 ± 0.26.

“ATATTAATATACATATGTACATATATATATATATAT [XGTACX_site7425]”: the “gcPBM binding intensity (ln)” value was 11.2 ± 0.62.

In the case of “ACTTTTTTAATGTTACGTACACATAAATAATAATTA [XGTACX_site8092]”, the “gcPBM binding intensity (ln)” value amounted to 11.6 ± 0.9.

Consider “AAATGGAAAAGGTGTACACAAAAAAAAGGGAAAAGC [CACACA_site5331]”, for which the “gcPBM binding intensity (ln)” value worked out at 11.7 ± 1.2.

With “TATGGAACACACCTTAATATGTGATAAAATATGATA [GTGCAC_negctrl_site718]”, the “gcPBM binding intensity (ln)” value stood at 10 ± 0.2.

For the sequence “TTCCTTTGTCCTAACTGTACTCAAATTTATTAGTGG [XGTACX_site226]”, the “gcPBM binding intensity (ln)” value worked out at 11.8 ± 0.75.

As to “ATATTAATATATGTGGCACACATGTGGAGTCCTATT [CACACA_site213]”, the “gcPBM binding intensity (ln)” value was determined as 10.7 ± 0.43.

The values above are taken from the supplement of paper PMC11417369.
